TDP1 cell noCPT: qHTS for Inhibitors of human tyrosyl-DNA phosphodiesterase 1 (TDP1): qHTS in cells in absence of CPT | DT40 Tdp1-/- hTDP1 cells, no CPT, ATP luminescence, 48 h | Potency, µM (highest dose often 46.2 µM), hits mostly inhibitors | 15% of 420,000 active; also: nearly all actives have a fitted effect of over 55% in size
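Cells were dispensed at 400 per well, compounds added by pin tool, plates incubated ≥48 hr at 37 °C, then CellTiter-Glo added for 30 min at room temperature before luminescence reading. Line: DT40 Tdp1-/- complemented with hTDP1; camptothecin omitted.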
PLK1 PBD inh: PLK1 (human) polo-box domain binding inhibition; Potency, µM, actives largely listed as inhibitors; 2.8% of 360,000 active; P53350; Plk1 PBD binding of FITC phosphopeptide, fluorescence polarization; also: series mostly up to about 57 µM; nearly all actives have a fitted effect of over 65% in size
TDP1 inh: blocks human tyrosyl-DNA phosphodiesterase 1. recombinant TDP1, AlphaScreen DNA substrate cleavage. Potency, µM (doses to about 130 µM), hits mostly inhibitors. 0.28% of 350,000 active. AID 485290; also: nearly all actives have a fitted effect of over 40% in size
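Enzyme-compound mixtures sat 15 min at room temperature, followed by a 5 min reaction with 15 nM final substrate and 10 min with AlphaScreen beads. Recombinant human Tdp1 was used at 1 nM final.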
KAT2A inh: blocks human GCN5L2 histone acetyltransferase. Q92830. GCN5L2 HAT assay, ThioGlo1 CoA-SH fluorescence. Potency, µM (titrated, usually from 58.9 µM), usual class: inhibitors. 0.21% of 390,000 active. AID 504327
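Titration-based screen in which CoA formation is detected via maleimide probe ThioGlo1 (50uM) turning fluorescent on thiol reaction; substrates H3(1-25) 75uM and acetyl-CoA 70uM, GCN5L2 20nM, 20 min incubation at room temperature.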
VDR inhibitor: vitamin D3 receptor (human) inhibition | P11473 | VDR-SRC2-3 peptide fluorescence polarization, 2 h | Potency, µM, actives largely listed as inhibitors | 0.93% of 400,000 active | AID 504847
Target sequence (P11473 whole entry, looked up): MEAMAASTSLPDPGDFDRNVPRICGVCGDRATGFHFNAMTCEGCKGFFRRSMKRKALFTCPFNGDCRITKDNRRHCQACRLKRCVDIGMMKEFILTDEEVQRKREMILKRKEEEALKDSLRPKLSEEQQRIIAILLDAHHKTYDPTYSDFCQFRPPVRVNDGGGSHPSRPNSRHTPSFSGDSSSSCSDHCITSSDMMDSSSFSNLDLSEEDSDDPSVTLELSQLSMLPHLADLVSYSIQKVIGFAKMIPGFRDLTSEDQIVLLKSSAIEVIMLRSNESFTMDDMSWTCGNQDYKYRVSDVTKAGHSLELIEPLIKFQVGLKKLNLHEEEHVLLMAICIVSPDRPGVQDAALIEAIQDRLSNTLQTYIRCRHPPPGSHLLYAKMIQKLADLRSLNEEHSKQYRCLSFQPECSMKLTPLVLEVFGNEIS
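Measured by FP: displacement of SRC2-3 coactivator peptide from VDR by library compounds, following a two-hour ambient incubation.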
DT40 TDP1 CPT: growth inhibition of DT40 Tdp1-/-;hTDP1 cells with camptothecin (screen for TDP1 inhibitors); chicken DT40 Tdp1-/-;hTDP1 cells + 20 nM CPT, ATP luminescence, 48 h; Potency, µM (titrated, usually from 46.2 µM), hits mostly inhibitors; 12% of 420,000 active; also: nearly all actives have a fitted effect of over 55% in size
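Cell growth measured by CellTiter-Glo luminescence after a minimum 48 h, 37 C compound exposure with 20 nM CPT in Tdp1-knockout DT40 cells stably expressing hTDP1, seeded 400/well; qHTS titration format.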
A number is an active result; 0 = inactive; ? = inconclusive; - = no result shown; [ ] = remark or other dose. Only some compounds are listed: those with a hit (about 18% of all), similar ones and a draw of the others. Calls follow the shape of the dose curve; as a rule, active = well fitted curve in the direction sought with a large enough effect; inconclusive = small, poorly fitted or top-dose-only effect, or another doubt; inactive = no such curve, though single readings can be large; an effect the other way counts as inactive or inconclusive.

SMILES | TDP1 cell noCPT | PLK1 PBD inh | TDP1 inh | KAT2A inh | VDR inhibitor | DT40 TDP1 CPT
CNS(=O)(=O)c1cc(NC(=O)c2cnc(SC)n2-c2ccccc2)ccc1C | 15µM | 0 | 0 | 0 | 0 | ?
COCCNC(=S)N(C)[C@H]1C[C@H]2c3cc(-c4ccccc4)ccc3CCN2C(=O)[C@H]1[C@H](C)O | 9.2µM | 0 | - | - | - | ?
CCCC[C@]12Cc3ccccc3C(O1)c1c(cc(-c3ccccc3)oc1=O)O2 | - | - | - | 0[12.7 µM] | - | -
COc1ccc(-n2c(C)cc(C(=O)CCl)c2C)cc1 | 1.8µM | ? | 0 | 0 | ? | 1.5µM
Cc1cccc(-n2cnc(C(=O)NC3CCCCCC3)c2)n1 | ? | 24µM | 0 | 0 | 0 | 0
CCOC(=O)C1=CCC(c2ccccc2)N(S(=O)(=O)c2ccccc2)C1 (stereo not given) | 18µM | 0 | - | - | - | 23µM
Cc1ccc2ncc3c(-c4ccc(F)cc4)nn(CC(=O)Nc4ccccc4C)c3c2c1 | 0 | - | 0 | 0 | 0 | 0
Cc1cccc(C)c1NC(=O)CNC(=O)C(NC(=O)c1ccc(C(C)(C)C)cc1)C(C)C (stereo not given) | 20.6µM | 0 | 0 | 0 | 0 | ?
COc1cccc(C2C(C(=O)c3cccs3)=C(O)C(=O)N2c2cc(C)on2)c1 (stereo not given) | 0 | 0 | 0 | 0 | 0 | 0
Cc1nc(-c2ccccc2)cc(=O)[nH]1 | 0 | 0 | 0 | 0 | 0 | 0
Cc1ccc(NC(=O)CSc2nc(NS(=O)(=O)c3ccccc3)cc(=O)[nH]2)cc1 | 0 | 0 | 28.2µM | 0[0.501 µM] | 0 | 0
Cc1sc2nc(COC(=O)c3ccc(Cl)c(N)c3)[nH]c(=O)c2c1C | 7.3µM | 0 | 0 | 0 | 0 | 16µM
O=C(NC1CCCC1)c1ccc(CSc2nc3ccncc3n2Cc2ccccc2F)cc1 | ? | - | 0 | 0 | 0 | ?
CCOC(=S)SCC(=O)Nc1nc(-c2ccc(Br)cc2)cs1 | 4.6µM | 0 | 0 | 0 | ? | 4.6µM
Cn1c(Cc2cccs2)n[nH]c1=S | 0 | 27µM | - | 0 | 0 | 0
Cc1oc(-c2ccccc2NC(=O)c2ccccn2)nc1CNC(=O)c1ccc(Oc2ccccc2)o1 | 0 | - | - | - | - | 0[9.04 µM]
COc1cc(C)c2ccccc2n1 | 0 | - | - | - | - | 0
CC(C)c1ccc(S(=O)(=O)c2nnn3c2nc(N2CCCC2)c2sccc23)cc1 | 0 | - | 0 | 0 | 0 | 0
COc1ccc(/C=N/n2cnc3c([nH]c4ccc(Br)cc43)c2=O)cc1CN1CCOCC1 | ? | 0 | 0 | 0 | 0 | 16.4µM
C/C(=N\Nc1ccc([N+](=O)[O-])cc1)c1ccc(N2CCOCC2)cc1 | 0 | 0 | 0 | 0 | 0 | 0
COc1cc(-c2c(-c3ccc4c(c3)OCO4)noc2-c2ccsc2)cc(OC)c1OC | 0 | - | - | - | - | ?
COc1cc(/C=N\NC(=O)c2ccc(Cl)cc2)ccc1Oc1ccc([N+](=O)[O-])cn1 | 0 | 0 | 0 | 0 | 0 | 0
COc1ccc(-c2c(C)[nH]n3c(=O)c(Cc4ccccc4)c(C)nc23)cc1OC | 18µM | 0 | 0 | 0 | 0 | ?
Cc1cccc(C(=O)NCCc2nc3ccccc3n2CCC(C)C)c1 | ? | - | 0 | 0 | 0 | ?
CCc1nc2ccc(C(=O)NC(C)(C)C)cn2c1N(CC)Cc1cccc(Br)c1 | 16µM | 0 | - | - | - | 18µM
SMILES | TDP1 cell noCPT | PLK1 PBD inh | TDP1 inh | KAT2A inh | VDR inhibitor | DT40 TDP1 CPT
CC(=O)O[C@]1(C(C)=O)CC[C@@H]2[C@@H]3C=C(Cl)C4=CC(=O)[C@H]5C[C@@H]5[C@]4(C)[C@H]3CC[C@]21C | - | - | 0[21 µM] | 0 | ? | -
COc1ccc(CN2C(=O)c3ccccc3C2c2nnnn2-c2ccc3c(c2)OCCO3)cc1OC (stereo not given) | 20.6µM | 0 | - | - | - | 14.6µM
CCOc1cccc(-c2c(C(=O)N/N=C/c3ccco3)nnn2-c2nonc2N)c1 | 0 | 0 | 0 | 0 | 0 | 0
Cc1ccc(-n2nc(C(=O)N3CCN(c4ccccc4F)CC3)c3c4ccccc4n(C)c3c2=O)cc1 | 0 | - | 0 | 0 | 0 | 0
Cc1ccc(C(=O)c2cn(Cc3ccccc3)c3cc4c(cc3c2=O)OCCO4)cc1 | ? | - | 0 | 0 | 0 | 21µM
Clc1cc(Br)ccc1NCc1cccnc1 | 0 | 0 | - | 0 | 0 | ?
Cc1ccc(C(=O)Nc2cccc(-c3nc4cccnc4s3)c2C)cc1 | ? | - | 0 | 0 | 0 | ?
COCCn1c(=O)c2c(nc3n2CCCN3CCc2ccc(OC)c(OC)c2)n(C)c1=O | ? | 0 | - | 0 | 0 | 0
c1ccc(CNCc2ccc3c(c2)OCO3)nc1 | 0 | 0 | 0 | 0 | 0 | 0
CC[C@H](C)[C@@H](CNC)NC[C@@H](Cc1ccc(O)cc1)NCC(C)(C)C | 0 | 0 | - | 0 | 0 | ?
Cc1ccc(C)n1Cc1ccc(C(=O)O)cc1 | 0 | 3µM | 3.5µM | 16µM | 0 | 0
CCc1ccc(NC(=O)CN2C(=O)C(c3ccc(F)cc3)=NC2(C)C)cc1 | 0 | - | 0 | 0 | 0 | 0
Cc1ccc(NC(=O)CCn2nc(C)c3c(C)n(-c4ccccc4)nc3c2=O)cc1Cl | 0 | - | 0 | 0 | 0 | 0
O=S(=O)(Nc1ccc(O)c(Sc2nc3ccccc3s2)c1)c1ccc(F)cc1 | ? | 0 | 0 | 0 | 0 | 0
CC(=O)OC1CC[C@@]2(C)C(CC[C@@]3(C)C2CC=C2C4CC(C)(C)CC[C@]4(C)CC[C@@]23C)C1(C)C (stereo not given in full) | 0 | - | 0 | 0 | 0 | 0
NC(CO)c1csc(Nc2ccc(C(F)(F)F)cn2)n1 (stereo not given) | ? | 0 | - | - | - | ?
CCOc1ccccc1NC(=O)CSC1=Nc2ccccc2C2=NC(CC(=O)NC3CCCCC3)C(=O)N12 (stereo not given) | 21µM | - | 0 | 0 | 0 | 21µM
CCn1c(SCc2nc3ccccc3c(=O)[nH]2)nc2ccccc21 | 21µM | 0 | 0 | 0 | 0 | ?
Cc1cc(/C=C2/NC(=O)N(c3ccccc3)C2=O)c(C)n1-c1cccnc1 | ? | 0 | 0 | 0 | 0 | 25.9µM
COc1cc2c(cc1OC)C(c1cc(OC)c(O)c(OC)c1)CC(=O)N2 (stereo not given) | 0 | - | 0 | 0 | 0 | 0
O=C(N/N=C/c1cccnc1)c1cc(-c2ccc(Br)cc2)nc2ccccc12 | 8.2µM | 0 | 0 | 0 | 0 | 11.6µM
Cc1ccccc1CN1[C@@H](CC2CCCCC2)COCCS1(=O)=O | 12.6µM | 26.7µM | - | 0 | ? | ?
CN1CCN(/C=N/c2c(C#N)cnn2-c2ccccc2)CC1 | 0 | 27µM | 0 | 0 | 0 | ?
Cc1cc2[nH]c3c(c[n+](C)c4ccccc34)c2cc1C | 1.64µM | 0 | 0 | 0 | 0 | 0
Cc1nc(C(F)(F)F)ccc1C(=O)N1CCCC(C)(C(=O)O)C1 (stereo not given) | 0 | 0 | - | - | - | 0
CCOCCOCC | - | - | 0 | - | - | -
COc1ccc(C(=O)CCC(=O)O)c2ccccc12 | 0 | - | 0 | 0 | 0 | 0

Bioassay records: PubChem BioAssay, National Center for Advancing Translational Sciences (NCATS)
